# PvdQ inh: P. aeruginosa PvdQ acylase inhibition | inhibition, % at 10 µM | AID 488965 | purified PvdQ acylase, fluorescence plate reader | actives 0.063% (n = 340,000); in the data active = inhibition above about 30%, passing the limit was not always enough;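 also: 0% = vehicle neutral wells and 100% = reference inhibitor wells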
# ERp5 block: inhibitors of human ERp5; ERp5 insulin aggregation, absorbance 650 nm, 90 min; inhibition, % at 9.99 µM; actives 0.05% (n = 350,000);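 active = mean replicate inhibition above about 25%, with every replicate also reaching it, limit read from the data, passing the limit was not always enough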
# Rtt109 HAT inh: C. albicans Rtt109 histone acetyltransferase inhibition. Q5AAJ8. purified Rtt109/Vps75, ThioGlo CoA-SH fluorescence, 4 h. inhibition, % at 34.9 µM. actives 0.16% (n = 330,000). AID 540336;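 active = inhibition of at least 50% in every replicate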
# PDI inh: inhibitors of human protein disulfide isomerase | AID 588391 | inhibition, % at 10 µM | actives 0.052% (n = 350,000) | PDI insulin aggregation turbidity, A650, 90 min;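 active = mean inhibition across replicates of 30% or more, whatever share of single replicates reach that level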
# Target sequence (P07237 whole entry, looked up): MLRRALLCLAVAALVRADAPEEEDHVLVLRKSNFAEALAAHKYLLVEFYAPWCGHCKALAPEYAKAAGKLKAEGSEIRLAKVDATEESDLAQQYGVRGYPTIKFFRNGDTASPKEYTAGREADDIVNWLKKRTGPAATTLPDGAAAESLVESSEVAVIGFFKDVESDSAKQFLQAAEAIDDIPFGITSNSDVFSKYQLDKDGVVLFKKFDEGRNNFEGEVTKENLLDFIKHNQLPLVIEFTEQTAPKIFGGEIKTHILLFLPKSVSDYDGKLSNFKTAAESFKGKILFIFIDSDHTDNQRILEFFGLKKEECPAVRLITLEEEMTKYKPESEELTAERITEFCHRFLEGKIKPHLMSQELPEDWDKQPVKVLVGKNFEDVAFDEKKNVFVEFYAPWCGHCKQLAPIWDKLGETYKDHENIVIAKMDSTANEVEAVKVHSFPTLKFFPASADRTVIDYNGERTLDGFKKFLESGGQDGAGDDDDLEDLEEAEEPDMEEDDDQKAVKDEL
# Efflux pump mplx: inhibitors of Candida antifungal efflux pumps expressed in yeast; S. cerevisiae Candida pump triplex, Nile Red efflux; inhibition, % at 10 µM; actives 0.44% (n = 330,000);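 active = plate passing quality check with inhibition over a set limit, or well fluorescence over plate mean plus 4 SD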;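 also: Nile Red retained in pooled yeast measured as flow cytometry median fluorescence; 0% = buffer negative control and 100% = Enniatin B positive control; higher means more Nile Red kept so more efflux inhibition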
# Cmpd fluor yeast: compound fluorescence in yeast efflux pump counter-screen; S. cerevisiae AD/pABC3, flow cytometry; fluorescence ratio to DMSO, % at 10 µM; shares compounds with Efflux pump mplx; AID 588517; actives 4% (n = 1,700);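 active = fluorescence ratio to DMSO above its plate's cutoff, the plate mean ratio plus 5 SD, cut at about 210% in these data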;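 also: unstained yeast with no Nile Red so the signal is compound autofluorescence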
# Mdr1 pump inh: blocks the Candida albicans Mdr1 efflux pump in yeast; shares compounds with Efflux pump mplx; S. cerevisiae AD/CaMDR1, Nile Red efflux, flow cytometry; inhibition, % at 10 µM; actives 1% (n = 1,700); AID 588518; in the data active = inhibition above about 26%;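 also: 0% = DMSO vehicle and 100% = reference inhibitor; higher means more Nile Red retained so more efflux inhibition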
# CaCdr2 efflux inh: Candida Cdr2 efflux pump inhibition; shares compounds with Efflux pump mplx; S. cerevisiae AD/CaCDR2, Nile Red retention, flow cytometry; Nile Red retention ratio vs DMSO, % at 10 µM; actives 4% (n = 1,700); AID 588520; in the data active = Nile Red retention ratio vs DMSO above about 190%;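 also: higher ratio means more blocking of Cdr2 efflux of the dye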
# Cdr1 pump inh: blocks the Candida albicans Cdr1 efflux pump in yeast | shares compounds with Efflux pump mplx | inhibition, % at 10 µM | AID 588522 | actives 1% (n = 1,700) | S. cerevisiae AD/CaCDR1, Nile Red efflux, flow cytometry;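 active = inhibition above the screen-wide mean plus twice its standard deviation, cut at about 32% in these data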
# The depositor's hits bear a star; . = no result shown. Shown are actives, neighbours in structure and some others; about 0.54% of the full set was active somewhere.
SMILES,PvdQ inh,ERp5 block,Rtt109 HAT inh,PDI inh,Efflux pump mplx,Cmpd fluor yeast,Mdr1 pump inh,CaCdr2 efflux inh,Cdr1 pump inh
CCCCCCCCCCCCCCCC[N+](C)(C)CCN(Cc1ccc(OC)cc1)c1ncccn1,4,.,88*,30,2.4*,101,0,144,0
O=C(CCCc1ccccc1)N=C1SC2CS(=O)(=O)CC2N1c1ccccc1 (stereo not given),7,-1,-8,-3,0,.,.,.,.
CCOC(=O)N1CCN(c2ccc(O)cc2)CC1,-3,.,-2,-11,0,.,.,.,.
COc1ccc(Oc2ncc(CN3CCN(c4ccccc4)CC3)s2)cc1,-7,.,-1,1,0,.,.,.,.
COc1ccc(CN(C)C[C@H]2Oc3ccc(NC(=O)Nc4c(C)noc4C)cc3CC(=O)N([C@H](C)CO)C[C@@H]2C)cc1,.,-6,.,.,.,.,.,.,.
COC(=O)CSc1nnc(CSc2nc(C)cc(C)n2)n1Cc1ccco1,-12,.,-4,-9,0,.,.,.,.
C[C@@H]1CN([C@@H](C)CO)C(=O)c2cc(NC(=O)C3CCCCC3)ccc2O[C@H]1CN(C)Cc1ccc(-c2ccccc2)cc1,.,4,.,.,.,.,.,.,.
Cc1ccc(S(=O)(=O)N(C)C[C@H]2Oc3c(NC(=O)Nc4cccc5ccccc45)cccc3C(=O)N([C@@H](C)CO)C[C@@H]2C)cc1,-13,-2,7,3,1,109,1,110,2
CC(C)NC(=O)N(C)C[C@H]1OCCCC[C@H](C)Oc2ccc(NC(=O)c3ccccc3)cc2C(=O)N([C@@H](C)CO)C[C@@H]1C,.,-1,.,.,.,.,.,.,.
COc1cc2c(cc1OC)CN(c1nc(CN3CCOCC3)nc3sc4c(c13)CCC(C)C4)CC2 (stereo not given),-7,.,3,0,98*,100,6,112,82*
N#CC(C#N)=C1C=C2C=C(N3CCCCC3)CCC2CC1 (stereo not given),.,.,.,.,9.3*,179,1,232*,1
CC1Oc2ccccc2N(CC(=O)c2ccc(F)cc2)C1=O (stereo not given),3,2,9,2,1.1*,100,0,100,0
CCC(C)N(C(=O)Cn1nnc(-c2ccc(Cl)cc2)n1)C1CCS(=O)(=O)C1 (stereo not given),4,2,3,3,0,.,.,.,.
CNC(=O)COC(=O)c1ccccc1NC(=O)c1ccco1,-6,-4,-4,-4,1.2*,99,0,95,0
O=C(CSc1nnc(Cc2cccs2)n1-c1ccccc1)Nc1ccc2c(c1)OCCO2,-7,.,-8,-2,0,126,2,112,1
N#C/C(=C/c1ccc(-c2ccc(S(N)(=O)=O)cc2)o1)C(=O)Nc1ccccc1,14,.,-6,6,9.7*,98,0,91,0
CCc1nnc(NC(=O)CSc2nnc(CNc3cccc(Cl)c3)n2CC)s1,-6,1,-1,-4,0,.,.,.,.
O=C(c1ccc2c(c1)OCO2)N1CCC2(CC1)Oc1ccc(F)cc1C(=O)C21CC(c2ccccc2)=NO1 (stereo not given),6,3,7,-7,85*,92,81*,94,50*
CC(C)CCOc1ccc(C(=O)N2CCN(c3ncccn3)CC2)cc1,8,2,15,3,3.5*,106,0,102,0
COC(=O)c1nn(-c2ccccc2)nc1-c1nn(-c2ccccc2)nc1C(=O)OC,-22,.,-6,8,0.4*,101,0,98,0
Cc1ccc(C)n1-c1ccc(N2CCOCC2)nc1,-2,4,0,0,12*,99,0,88,0
COCC(=O)Nc1ccc2c(c1)C(=O)N(C)[C@@H]1CC[C@H](CC(=O)NCc3ccccc3F)O[C@H]1CO2,.,0,.,.,.,.,.,.,.
CC(=O)N(C)C[C@@H]1[C@@H](c2ccc(C3=CCCCC3)cc2)[C@@H](CO)N1CC1CC1,.,7,.,.,.,.,.,.,.
Cc1ccc(S(=O)(=O)N(C)C[C@@H]2Oc3ccc(NC(=O)NC(C)C)cc3CC(=O)N([C@@H](C)CO)C[C@@H]2C)cc1,.,-1,.,.,.,.,.,.,.
C[C@@H]1CN([C@@H](C)CO)C(=O)Cc2cc(NC(=O)Nc3cccc4ccccc34)ccc2O[C@H]1CN(C)C(=O)Nc1cccc2ccccc12,.,-3,.,.,.,.,.,.,.
SMILES,PvdQ inh,ERp5 block,Rtt109 HAT inh,PDI inh,Efflux pump mplx,Cmpd fluor yeast,Mdr1 pump inh,CaCdr2 efflux inh,Cdr1 pump inh
CC1CC(=O)N(CC(=O)Nc2ccc3c(c2)OCCO3)c2ccccc2S1 (stereo not given),7,1,0,-2,0,531*,5,109,0
O=C(CN1C(=O)/C(=C\C=C\c2ccccc2)SC1=S)Nc1ccc(F)cc1,-8,-6,0,1,0,.,.,.,.
CSc1nsc(SC)c1C(=O)NC(=O)Nc1cccnc1,18,1,6,8,0.8*,107,0,112,0
C[C@H]1CN([C@@H](C)CO)C(=O)c2cccc(NS(=O)(=O)c3ccc(Cl)cc3)c2O[C@@H]1CN(C)Cc1ccncc1,.,-1,.,.,.,.,.,.,.
COc1ccc(CC(=O)NNC(=O)CN(C)S(=O)(=O)c2ccc(Cl)cc2)cc1OC,1,3,-2,-9,0,.,.,.,.
COc1cccc(-c2sc3ccccc3c2-c2ccc(OCCN3CCCCC3)cc2)c1,-14,.,7,16,0,.,.,.,.
Cc1ccc(NC(=S)NC(=O)c2ccccc2)cc1NC(=S)NC(=O)c1ccccc1,-16,0,1,2,0.7*,105,0,97,0
COc1ccc2c3c([nH]c2c1)[C@@H](CO)N(S(C)(=O)=O)CC31CCN(C(=O)Cc2cccnc2)CC1,.,-2,.,.,.,.,.,.,.
COCc1cc(N2CCN(c3ccccc3F)CC2)nc(-c2ccccc2)n1,-17,-3,-3,0,0,.,.,.,.
COc1cccc(C(C(=O)NC(C)(C)C)N(C(=O)CCC(=O)Nc2cc(C)on2)C(C)(C)C)c1OC (stereo not given),-5,.,3,10,0,93,0,98,0
CCOC(=O)c1nn(-c2ccc(OCC)cc2)c(C)c1C(C)=O,-15,5,-7,8,1.8*,108,0,98,0
Cc1ccc(CC2CC(=O)N(Cc3ccco3)C2=O)cc1 (stereo not given),-4,.,-6,0,1.2*,108,0,110,0
O=C(NC(=S)N1CCCCC1)C12CC3CC(CC(C3)C1)C2,-8,.,-1,-6,0,.,.,.,.
COCC#Cc1ccc2c(c1)O[C@H](CN(C)C(=O)c1ccccc1)[C@@H](C)CN([C@@H](C)CO)S2(=O)=O,.,2,.,.,.,.,.,.,.
O=C(COc1ccc(F)cc1)Nc1nnc(C2CC2)s1,10,0,-7,1,0,106,0,116,0
Cc1cccc(C)c1OCc1cc(C(=O)N2CCNC(=O)C2)no1,2,-11,-4,1,0,96,0,107,0
